Inhibition data for 73 molecules are collected here from PubChem BioAssay.

Values without a mark were called inactive. The source made the active and inactive calls. Cut-off read from the data, not from the text of the source, unless noted: active = inhibition above about 25%; inactive = the rest.

Assay [1] has as its target Nuclear receptor coactivator 1 (Homo sapiens) (UniProt Q15788). The assay can be described thus: SRC1 coactivator transcriptional activity inhibitors, confirmation, cell-based, luminescence, quadruplicate (AID 588820;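 active = mean inhibition above 46.68%, the untreated control wells mean plus 3 SD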;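 note: 0% = DMSO wells and 100% = gossypol 36 µM treated wells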). The note with it: HEK293 GAL4-SRC1 luciferase reporter, at 3.6 µM, active compounds read high.
Assay [2] can be described thus: VP16 transactivation inhibitors, counter-screen for SRC1 inhibitor project, cell-based, luminescence, high throughput (AID 588824). The note with it: cell-based VP16 transactivation luciferase luminescence; at 3.6 µM; active compounds read high. A general note: A counterscreen serves to expose hits that act by an unwanted route or on another target.

Nuclear receptor coactivator 1 (Homo sapiens), sequence (Q15788 whole entry, looked up, the tested form may be a part): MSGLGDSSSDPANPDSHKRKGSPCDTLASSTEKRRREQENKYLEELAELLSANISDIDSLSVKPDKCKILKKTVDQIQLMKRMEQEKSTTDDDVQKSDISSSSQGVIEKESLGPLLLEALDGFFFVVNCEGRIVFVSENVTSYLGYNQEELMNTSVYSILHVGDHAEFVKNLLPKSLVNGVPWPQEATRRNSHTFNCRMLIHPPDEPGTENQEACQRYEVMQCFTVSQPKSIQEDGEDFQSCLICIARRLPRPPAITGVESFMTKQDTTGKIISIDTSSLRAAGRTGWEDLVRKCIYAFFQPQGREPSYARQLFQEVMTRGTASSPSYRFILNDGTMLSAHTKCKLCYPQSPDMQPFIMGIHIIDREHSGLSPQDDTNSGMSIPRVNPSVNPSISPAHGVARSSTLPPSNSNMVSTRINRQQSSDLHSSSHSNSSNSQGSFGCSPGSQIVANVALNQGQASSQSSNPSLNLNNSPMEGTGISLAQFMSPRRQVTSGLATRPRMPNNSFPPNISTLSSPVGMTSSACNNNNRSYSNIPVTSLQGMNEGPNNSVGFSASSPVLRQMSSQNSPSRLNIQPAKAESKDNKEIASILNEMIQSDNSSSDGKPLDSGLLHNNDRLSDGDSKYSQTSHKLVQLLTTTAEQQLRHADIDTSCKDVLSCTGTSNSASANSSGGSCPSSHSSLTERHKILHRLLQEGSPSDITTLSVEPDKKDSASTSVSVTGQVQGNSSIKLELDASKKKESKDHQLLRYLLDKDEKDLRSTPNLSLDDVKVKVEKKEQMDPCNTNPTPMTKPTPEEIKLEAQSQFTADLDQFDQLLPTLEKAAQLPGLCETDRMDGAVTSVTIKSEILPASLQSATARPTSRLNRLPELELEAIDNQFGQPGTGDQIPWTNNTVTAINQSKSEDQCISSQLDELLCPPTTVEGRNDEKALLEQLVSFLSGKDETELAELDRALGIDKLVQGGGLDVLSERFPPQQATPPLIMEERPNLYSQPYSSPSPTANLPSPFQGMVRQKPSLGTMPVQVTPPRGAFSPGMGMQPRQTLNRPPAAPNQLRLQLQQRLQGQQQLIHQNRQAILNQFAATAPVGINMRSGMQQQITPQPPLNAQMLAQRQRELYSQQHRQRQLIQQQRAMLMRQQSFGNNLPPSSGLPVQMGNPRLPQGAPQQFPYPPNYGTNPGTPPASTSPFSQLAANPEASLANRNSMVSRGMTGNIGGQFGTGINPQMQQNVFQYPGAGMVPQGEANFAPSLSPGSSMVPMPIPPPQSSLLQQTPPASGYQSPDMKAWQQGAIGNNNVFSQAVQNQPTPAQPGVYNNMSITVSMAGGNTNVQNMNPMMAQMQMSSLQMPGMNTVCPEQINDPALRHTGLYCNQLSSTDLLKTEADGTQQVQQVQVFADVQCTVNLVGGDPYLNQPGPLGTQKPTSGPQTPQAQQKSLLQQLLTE

What is called inhibition is the change of the read-out against control, counted positive when it falls. `C=CCn1c(SCC(=O)Nc2ccccc2F)nc2ccccc2c1=O`: the inhibition in assay [1] was 2.78%; in assay [2], -1.24%.

On to `O=C(NC1CCCCC1)C(c1ccc(F)cc1)N(Cc1ccco1)C(=O)c1csnn1` (stereo unspecified), for which the results for the inhibition in assay [1] and in assay [2] were -14.3% and -0.45%, respectively.

`C=CCn1c(Oc2ccccc2F)nc2c1c(=O)n(C)c(=O)n2C`: the results for the inhibition in assay [1] and in assay [2] were 46.6% and 23.6%, respectively.

`O=C(Nc1ccccc1N1CCOCC1)c1ccc(N2CCOCC2)c([N+](=O)[O-])c1`: the inhibition was -19.5% in assay [1] and -16.2% in assay [2].

As to `CCCn1c(=O)c(C(=O)NC(C)c2ccccc2)c(O)c2ccccc21` (stereo unspecified), the values for the inhibition in assay [1] and in assay [2] were -10.4% and -9.6%, respectively.

Regarding `CCN(CC(=O)Nc1ccc(NC(C)=O)cc1)C(=O)Cc1ccc(S(=O)(=O)N2CCOCC2)s1`, the inhibition in assay [1] was 6.3%; in assay [2] it was 8.19%.

`CCC(C)c1ccc(S(=O)(=O)Nc2cccnc2)cc1` (stereo unspecified): the inhibition in assay [1] was -9.79%; in assay [2], -4.32%.

`Cc1ccc(C)c(NC(=O)CCc2ccc(C)o2)c1`: the values for the inhibition in assay [1] and in assay [2] were 5.55% and -2.65%, respectively.

Turning to `O=C(Nc1ccncc1)c1ccccc1[N+](=O)[O-]`, the inhibition was 33.6% in assay [1] and 19% in assay [2].

`O=C(c1ccccc1Sc1ccccc1[N+](=O)[O-])N1CCCCC1`: the inhibition in assay [1] is 10.1%; in assay [2], 14.3%.

Regarding `COc1cc(C=C2CCCC(=Cc3ccc(OCC4CO4)c(OC)c3)C2=O)ccc1OCC1CO1` (stereo unspecified), the inhibition in assay [1] was -119%; in assay [2], 9.37%.

Regarding `O=S(=O)(NCc1ccncc1)c1ccc(Br)s1`, the inhibition in assay [1] was -15.5%; in assay [2], 28.8% (active).

Consider `CC(=O)/C(=C/c1ccccc1)C(=O)Nc1ccccc1C`, for which the inhibition in assay [1] was 5.97%; in assay [2], 23.8%.

`CC(=O)NC(c1cc(Cl)c2cccnc2c1O)C1CC1` (stereo unspecified): the values for the inhibition in assay [1] and in assay [2] were 30.9% and 8.51%, respectively.

Take `COc1ccc(-c2csc(N3CCN(c4cc(C)nc5ccccc45)CC3)n2)cc1OC`: the inhibition in assay [1] was -18%; in assay [2], 20.4%.

As for `CCN(C(=S)NC(=O)C1CC1)c1ccccc1`, the results for the inhibition in assay [1] and in assay [2] were -8.52% and -4.48%, respectively.

Turning to `C=CCSc1nnc(-c2cc(C(C)(C)C)nn2Cc2ccc(F)cc2)n1C`, the inhibition in assay [1] is 1.92%; in assay [2] it was 4.7%.

In the case of `CC(=O)c1cn(CC(=O)Nc2cccc(C)c2C)c2ccccc12`, the inhibition in assay [1] was -15.8%; in assay [2], 13%.

In the case of `OC(CN1CCN(c2cccc(Cl)c2)CC1)c1ccccc1` (stereo unspecified), the inhibition was -16.2% in assay [1] and -6.51% in assay [2].

Take `COc1ccc(C(=O)Nc2ccc(-c3ccc(C)o3)cc2)cc1S(=O)(=O)N1CCOCC1`: the figures for the inhibition in assay [1] and in assay [2] were -16.1% and 22.2%, respectively.

As for `O=C(CNC(=O)c1cccc(F)c1)N/N=C/c1cc(Br)ccc1OC(=O)/C=C/c1ccco1`, the inhibition in assay [1] was 3.9%; in assay [2], 6.51%.

For `O=C1c2cccc(OCc3ccc(F)cc3)c2CCN1Cc1ccc(F)cc1`, the results for the inhibition in assay [1] and in assay [2] were 21.3% and 33.4% (active), respectively.

For `COc1ccc(C(=O)N2CCN(c3ccc(NC(=O)c4cccs4)cc3)CC2)cc1`, the inhibition in assay [1] is 2.7%; in assay [2], -1.25%.

For the molecule `COc1ccc(C(=O)Nc2ccc(N3CCCCCC3)cc2)cc1S(=O)(=O)N1CCOCC1`, the inhibition in assay [1] is -2.46%; in assay [2], 18.2%.

As to `COc1cccc(NC(=O)CN(C)CC(=O)Nc2ccc(Cl)cc2[N+](=O)[O-])c1`, the inhibition in assay [1] is 26.6%; in assay [2] it was 14.7%.

`CCN1CCN(S(=O)(=O)c2cc(OCC(=O)NC3CCCCC3)c(C)cc2Cl)CC1`: the values for the inhibition in assay [1] and in assay [2] were -7.06% and 31.1% (active), respectively.

For the molecule `COc1ccc2c(c1)c(C(=O)CN1CCN(Cc3ccccc3)CC1)c(C)n2C`, the figures for the inhibition in assay [1] and in assay [2] were -13.6% and -0.22%, respectively.

Turning to `Cc1cc(C)nc(/N=C(\N)Nc2ccc(C(C)C)cc2)n1`, the inhibition in assay [1] was 3.7%; in assay [2], 9.11%.

On to `Cc1ccccc1NC(=S)NNC(=O)c1csc2c1CCC(C)C2` (stereo unspecified), for which the inhibition in assay [1] was -45.9%; in assay [2] it was -23%.

As for `O=C(c1ccc(Cl)c(Cl)c1)N1CCN(c2ccccn2)CC1`, the figures for the inhibition in assay [1] and in assay [2] were -12.5% and 7.01%, respectively.

For `Cc1ccccc1CN1CCC(Oc2ccc(C(=O)NCc3ccccn3)cc2)CC1`, the inhibition in assay [1] was -15.8%; in assay [2], 8.1%.

In the case of `CN1C(=O)[C@H](Cc2ccc([N+](=O)[O-])cc2)NC1=S`, the inhibition was 27.2% in assay [1] and 26.4% (active) in assay [2].

With `CCOc1ccc(NC(=O)NCCCSC2CCCCC2)cc1`, the inhibition was -7.9% in assay [1] and -11.4% in assay [2].

Consider `CC(C)=CCCC(C)CN1CCC(n2nccc2NC(=O)c2ccccc2)CC1` (stereo unspecified), for which the inhibition in assay [1] was -6.47%; in assay [2] it was -14.3%.

Turning to `COC(=O)c1ccc(/C=N\NC(=O)CC(=O)NCCc2ccccc2)cc1`, the inhibition in assay [1] is -1.47%; in assay [2], -15.5%.

For the molecule `O=c1[nH]nnc2c1ncn2C1OC(CO)C(O)C1O` (stereo unspecified), the inhibition in assay [1] was 0.97%; in assay [2], 17.6%.

Regarding `COc1cc2c(cc1NC(=O)/C=C/c1cc(OC)c(OC)c(OC)c1)oc1ccccc12`, the inhibition in assay [1] is 3.29%; in assay [2], -2.37%.

`COc1ccccc1CCNC(=O)CCn1c(=O)c2cccn2c2ccc(F)cc21`: the inhibition in assay [1] was -9.66%; in assay [2], -15.2%.

Take `Cc1ccccc1C(=O)Nc1cc(NC(=O)c2ccccc2C)cc(C(=O)O)c1`: the figures for the inhibition in assay [1] and in assay [2] were -14.1% and -11.4%, respectively.

In the case of `CC(OC(=O)CSCC(=O)Nc1ccc(Cl)cc1)C(=O)N(C)Cc1ccccc1` (stereo unspecified), the inhibition in assay [1] was -7.38%; in assay [2], 1.96%.

Take `CCCNC(=O)C1(C)CCCN(Cc2cccc(C#N)c2)C1` (stereo unspecified): the inhibition was 36.4% in assay [1] and 26% (active) in assay [2].

As for `Cc1cc2c(NCc3ccccc3)ncnc2s1`, the inhibition in assay [1] is 5%; in assay [2] it was 18.8%.

As to `Cc1ccccc1C(=O)/C(C#N)=N/Nc1c(C)n(C)n(-c2ccccc2)c1=O`, the inhibition in assay [1] was 34.3%; in assay [2], 21.1%.

Turning to `Cc1cc2nc(C3CCCCC3)c(Cc3cccc(F)c3)n2c(C)c1Br`, the results for the inhibition in assay [1] and in assay [2] were 4.23% and 11.8%, respectively.

`Cc1[nH]nc2ncc(C(=O)c3cc(F)ccc3O)cc12`: the inhibition in assay [1] is 18.4%; in assay [2], 16.1%.

In the case of `COc1ccc(CCNC(=O)C(=O)NCC2CCCN2S(=O)(=O)c2ccccc2)cc1OC` (stereo unspecified), the results for the inhibition in assay [1] and in assay [2] were -20.3% and -7.77%, respectively.

As to `CC(=O)N1CCc2c(sc(NC(=O)C3CCCN3S(=O)(=O)c3cccs3)c2C(N)=O)C1` (stereo unspecified), the inhibition in assay [1] is 4.87%; in assay [2], -1.35%.

In the case of `Nc1c(C(=O)c2ccccc2)sc2nsc(SCCN3CCCC3)c12`, the inhibition in assay [1] was -0.71%; in assay [2], -2.2%.

In the case of `CCN(CC)CCNc1nc2cc(OC)c(OC)cc2c2nc(-c3ccccc3)nn12`, the figures for the inhibition in assay [1] and in assay [2] were 9.19% and 33.3% (active), respectively.

For the molecule `FC(F)(F)c1cccc(Oc2ccc3c(C(F)(F)F)cc(C(F)(F)F)nc3n2)c1`, the inhibition in assay [1] was -2.81%; in assay [2], -6.43%.

As to `CCN1C(=O)c2cccc3c(S(=O)(=O)Nc4ccc(O)c(C(=O)O)c4)ccc1c23`, the inhibition in assay [1] is 5.84%; in assay [2] it was -15.2%.

Regarding `COc1ccc(Nc2nc(-c3cccs3)nc3ccccc23)cc1S(=O)(=O)N1CCOCC1`, the values for the inhibition in assay [1] and in assay [2] were -30.8% and -9.26%, respectively.

With `Cc1cc(C)cc(NS(=O)(=O)c2ccc3[nH]c(=O)ccc3c2)c1`, the inhibition in assay [1] is -17.7%; in assay [2], -3.07%.

Turning to `CCNc1nc2c(c(=O)n(C)c(=O)n2C)n1Cc1ccc(Cl)cc1`, the results for the inhibition in assay [1] and in assay [2] were -0.87% and 23.4%, respectively.

Take `Cc1csc(NC(=O)c2cc(-c3ccccc3)nc3ccccc23)n1`: the inhibition is 7.56% in assay [1] and 1.79% in assay [2].

With `COc1ccccc1NC(=O)NC1(C(=O)N2CCCCC2)CCCCC1`, the inhibition in assay [1] was 4.76%; in assay [2], 10.3%.

On to `CC(Oc1ccccc1F)C(=O)NNC(=O)CC(C)c1ccccc1` (stereo unspecified), for which the inhibition in assay [1] is 12.4%; in assay [2], 2.31%.

With `CC(C)(C)c1ccc(CC(=O)N2CCC2(C)C(=O)Nc2ccc(F)cc2F)cc1` (stereo unspecified), the results for the inhibition in assay [1] and in assay [2] were 1.73% and 14.4%, respectively.

For `COc1ccc(-n2cc(-c3ccccc3)c3c(N4CCOCC4)ncnc32)cc1`, the inhibition in assay [1] is -50.7%; in assay [2], -1.14%.

For `CN(C)C(=O)c1cccc(-c2cnc3cccnn23)c1`, the results for the inhibition in assay [1] and in assay [2] were -7.49% and 7.53%, respectively.

As to `Cc1cccc(NC(=O)c2cc(S(=O)(=O)N(C)c3ccc(F)cc3)ccc2Cl)n1`, the inhibition in assay [1] is -17.6%; in assay [2], -4.3%.

Consider `Fc1cc2[nH]cnc2cc1Cl`, for which the inhibition was -2.02% in assay [1] and -5.47% in assay [2].

Regarding `COc1cc2c(cc1OC)C(C)N(C(=O)c1cc3ccccc3o1)CC2` (stereo unspecified), the results for the inhibition in assay [1] and in assay [2] were -4.6% and 2.25%, respectively.

Consider `Nc1ccn(C2OC(CO)C(O)C2O)c(=O)n1` (stereo unspecified), for which the inhibition is 24.8% in assay [1] and 20.1% in assay [2].

As to `O=c1[nH]c(CSc2nc3ccccc3o2)nc2c1cnn2-c1ccccc1`, the inhibition in assay [1] is -22.6%; in assay [2], 4.42%.

As to `O=C(c1ccccc1)C1CCN(C(=O)c2cccs2)CC1`, the inhibition in assay [1] is -10%; in assay [2], -0.27%.

On to `NC(N)=N/N=C/c1ccc(Cl)c([N+](=O)[O-])c1`, for which the inhibition in assay [1] was -20.2%; in assay [2] it was -0.27%.

On to `CSc1sc(C(=O)NC(=O)NCc2cccnc2)c(C)c1-c1ccon1`, for which the figures for the inhibition in assay [1] and in assay [2] were 3.32% and 1.48%, respectively.

Consider `COc1ccc(-c2nnc(NC(=O)CSc3ccccc3)s2)cc1OC`, for which the inhibition was 1.2% in assay [1] and -8.89% in assay [2].

Take `c1ccc(-c2cc(N3CCCCC3)nc(-c3ccccc3)n2)cc1`: the inhibition in assay [1] was -21.1%; in assay [2] it was -2.43%.

With `CC(=O)N/C(=N/c1nc(C)cc(C)n1)Nc1cccc(C)c1C`, the inhibition is -0.27% in assay [1] and -6.32% in assay [2].

With `CCN(CC)c1ccc(NC(=O)CSc2n[nH]c(-c3ccco3)n2)cc1`, the figures for the inhibition in assay [1] and in assay [2] were -8.8% and -1.86%, respectively.

`CN=C(C)/C(C(=O)OC)=C(/O)c1c(F)cccc1F`: the inhibition is -28.3% in assay [1] and 3.9% in assay [2].
